Screens: PubChem BioAssay, The Scripps Research Institute Molecular Screening Center
Only some compounds are listed: those with a hit (about 2.5% of all), similar ones and a draw of the others.
ULK1 primary: human ULK1 kinase inhibition, primary screen; O75385; AlphaScreen Atg13 phosphorylation by ULK1, luminescence; inhibition, % at 5.96 µM; 1.9% of 30,000 active; AID 1259251; in the data active = inhibition above about 43%
ASK1 primary: human ASK1 kinase inhibition, primary screen; inhibition, % at 7.44 µM; AlphaScreen MKK6 phosphorylation by ASK1, luminescence; Q99683; 0.99% of 22,000 active; in the data active = inhibition above about 35%
AlphaScreen intf: interferes with AlphaScreen TruHits signal in ASK1 counter-screen; shares compounds with ASK1 primary; 20% of 220 active; IC50, µM; AlphaScreen TruHits beads, signal interference counterscreen;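 active = IC50 of 10 µM or lower in the counterscreen; inactive = IC50 above 10 µM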;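 note: loss of AlphaScreen light from TruHits beads alone with no ASK1 enzyme present; potency of signal reduction so a low IC50 flags an assay artifact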
Numbers stand for hits.

For COc1ccc(-c2ncc(C)c(Nc3ccc(N4CCOCC4)cc3)n2)cc1 the results were ULK1 primary inactive and ASK1 primary inactive.
`COc1cc(Nc2cc(Nc3nccc4ccccc34)nc(N)n2)cc(OC)c1OC` gave ULK1 primary inactive and ASK1 primary inactive.
Screening c1cc(-n2cnc3c(Nc4ccc5c(c4)OCO5)nc(N4CCN(Cc5ccc6c(c5)OCO6)CC4)nc32)cs1 returned ULK1 primary inactive, ASK1 primary 36 and AlphaScreen intf inactive.
Screening c1cnc(Nc2nc(Nc3ccc4c(c3)OCO4)c3ncn(C4CCCCC4)c3n2)cn1 returned ULK1 primary inactive and ASK1 primary inactive.
`O=C1c2c(O)cccc2C(C2OC(CO)[C@@H](O)[C@H](O)[C@H]2O)c2cc(CO)cc(O)c21` (some centres undefined) gave ULK1 primary inactive.
COc1cc(Nc2cc(NCCOc3ccccc3)ncn2)cc(OC)c1OC was read as ULK1 primary inactive and ASK1 primary inactive.
Screening c1ccc2c(-c3nccc(Nc4ccc(N5CCOCC5)cc4)n3)csc2c1 returned ULK1 primary inactive, ASK1 primary 38.1 and AlphaScreen intf inactive.
For Cc1cc(NC2CCN(Cc3ccccc3)CC2)nc(Nc2cccc(N(C)C)c2)n1 the results were ULK1 primary inactive, ASK1 primary 50 and AlphaScreen intf 8.6.
Screening c1ccc(-n2cnc3c(NCc4cccnc4)nc(Nc4ccc(N5CCOCC5)cc4)nc32)cc1 returned ULK1 primary inactive, ASK1 primary 39 and AlphaScreen intf inactive.
Screening CN(C)c1cccc(Nc2nc(NCCc3ccc(O)cc3)c3ncn(Cc4ccc(C(F)(F)F)cc4)c3n2)c1 returned ULK1 primary inactive, ASK1 primary 36.8 and AlphaScreen intf inactive.
Screening CNC(=O)c1ccccc1Nc1cc(NC(=O)Cc2cccc(OC)c2)ncc1C(F)(F)F returned ULK1 primary 55 and ASK1 primary inactive.
`CCN(CC)c1nc(NCCc2ccc(OC)cc2)nc(Nc2cccc(N(C)C)c2)n1` gave ULK1 primary inactive and ASK1 primary inactive.
c1ccc(CN2CCC(Nc3nc(Nc4ccc(N5CCOCC5)cc4)nc4c3ncn4-c3ccccc3)CC2)cc1 was read as ULK1 primary inactive and ASK1 primary inactive.
Screening COc1cc2nc(Nc3ccncc3)nc(Nc3ccc(NC(C)=O)cc3)c2cc1OC returned ULK1 primary inactive and ASK1 primary inactive.
For O=C1CCCN1CCCNc1nc(Nc2ccc(-n3ccnc3)cc2)nc2c1ncn2-c1ccsc1 the results were ULK1 primary inactive, ASK1 primary 47 and AlphaScreen intf inactive.
Cc1c[nH]c2ncnc(-c3ccc(NC(=O)Nc4ccccc4)cc3)c12 was read as ULK1 primary inactive, ASK1 primary 39 and AlphaScreen intf inactive.
`CC(=O)c1ccc(Nc2nccc(-c3cccc(NS(C)(=O)=O)c3)n2)cc1` gave ULK1 primary inactive and ASK1 primary inactive.
`COc1cc(Nc2nc(NCc3cccnc3)c3ncn(C4CCCCC4)c3n2)cc(OC)c1OC` gave ULK1 primary inactive and ASK1 primary inactive.
For Cc1ncn(-c2ccc(Nc3ncc4ccnc(-c5cnn(C)c5)c4n3)cc2)n1 the results were ULK1 primary inactive and ASK1 primary inactive.
`COc1cc2nc(Nc3cccc(N(C)C)c3)nc(Nc3ccccc3)c2cc1OC` gave ULK1 primary inactive, ASK1 primary 42 and AlphaScreen intf 4.3.
Screening c1ccc(OCCNc2ncnc3nc(-c4ccccc4)[nH]c23)cc1 returned ULK1 primary inactive and ASK1 primary inactive.
Screening COc1ccc(CC(=O)Nc2cc(Nc3ccccc3-c3ncccn3)c(C(F)(F)F)cn2)cc1 returned ULK1 primary inactive and ASK1 primary inactive.
CC(=O)Nc1ccc(Nc2cc(Nc3cccc(N(C)C)c3)ncn2)cc1 was read as ULK1 primary inactive and ASK1 primary inactive.
Screening N#Cc1cc(-c2ccnc(Nc3ccc(-c4ccccn4)cc3)n2)cc(N2CCOCC2)c1 returned ULK1 primary inactive and ASK1 primary inactive.
`Cc1cc(NC2CC2)nc(Nc2cccc(N(C)C)c2)n1` gave ULK1 primary inactive and ASK1 primary inactive.
`Cc1cc(-c2cccc3cnc(Nc4ccc(-n5cnc(C)n5)cc4)nc23)ccn1` gave ULK1 primary inactive and ASK1 primary inactive.
`Nc1cccc(-c2nc(NCc3ccccc3)c3[nH]cnc3n2)c1` gave ULK1 primary inactive and ASK1 primary inactive.
`CC(=O)Nc1cc(Nc2ccccc2C(N)=O)ccn1` gave ULK1 primary inactive and ASK1 primary inactive.
For NC(=O)c1ccc(-c2nc(NCc3cccc(C(F)(F)F)c3)c3ncn(CCN4CCCC4=O)c3n2)cc1 the results were ULK1 primary inactive and ASK1 primary inactive.
COc1ccc(CCNc2nc(Nc3ccc(N4CCOCC4)cc3)ncc2C)cc1 was read as ULK1 primary inactive, ASK1 primary 40 and AlphaScreen intf inactive.
Screening CC(C)n1cnc2c(Nc3ccc(Oc4ccccc4)cc3)nc(-c3ccccc3)nc21 returned ULK1 primary inactive and ASK1 primary inactive.
